An excerpt weighted towards active compounds, which were near 2.2% of everything screened.
Ba/F3 V617F tox – reduced viability of JAK2V617F-dependent Ba/F3 cells, primary screen, JAK2V617F inhibitor project, cell-based, Ba/F3 EpoR-JAK2V617F, luminescence | ATP luminescence | inhibition, % at 5.6 µM | 1.1% of 220,000 active | AID 1446, 2008;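 active = inhibition above the campaign mean plus 3 SD over all tested compounds, cut at about 24% in these data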;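 also: cytokine-independent growth of Ba/F3 cells driven by EpoR plus mutant JAK2; 0% = DMSO-treated cells and 100% = JAK inhibitor I control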
KLF5 inhibitor – KLF5 expression inhibitors, primary screen, DLD-1 cells, luminescence | DLD-1 KLF5 promoter-luciferase reporter | inhibition, % at 5 µM | 0.23% of 290,000 active | AID 1700, 2009;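 active = inhibition above a per-plate limit of that plate's mean compound inhibition plus 3 SD, cut at about 60% in these data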;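 also: 0% = DMSO wells and 100% = LY294002 at 200 µM; higher means less KLF5 promoter-driven luciferase light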
BaF3 parental – parental Ba/F3 cell viability inhibition, counter-screen for JAK2V617F inhibitor project, murine pro-B, CellTiter-Glo luminescence; 1.1% of 220,000 active; inhibition, % at 5.6 µM; CellTiter-Glo ATP luminescence; AID 1486, 2009;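 active = inhibition above a per-campaign cutoff, the mean inhibition of all tested compounds plus 3 SD, cut at about 27% in these data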;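 also: 0% = DMSO wells and 100% = JAK Inhibitor I control wells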
APP transl inh – inhibitors of APP translation via 5'UTR reporter, primary screen, APP 5'UTR luciferase, SH-SY5Y cells; 0.82% of 190,000 active; SH-SY5Y APP 5'UTR-luciferase reporter, luminescence; inhibition, % at 2 µM; AID 1285, 2008;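 active = inhibition above a set limit, derived from the sample mean plus 3 SD, cut at about 45% in these data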
IEC-6 tox-1 – cytotoxicity in IEC-6 intestinal epithelial cells, primary screen, cytotoxicity control for KLF5 inhibitor project, cell-based, luminescence. IEC-6 cytotoxicity, luminescence viability. inhibition, % at 5 µM. AID 1825, 2009. 0.78% of 290,000 active;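 also: 0% = plate median of test compound wells and 100% = cytotoxic reference compound wells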
aSyn 5UTR inh – MLPCN primary screen, SNCA 5' untranslated region | alpha-synuclein 5'UTR reporter, inhibitor activity | inhibition, % (tested at 7.5 µM) | 0.82% of 300,000 active; in the data active = inhibition above about 60%;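 also: H4 neuroglioblastoma cells stably carrying SNCA 5'UTR luciferase fusion; 0% = DMSO wells and 100% = positive control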
BaF3 parental 2 – parental Ba/F3 cell viability inhibition, counter-screen for JAK2V617F inhibitor project, murine pro-B, CellTiter-Glo luminescence. shares compounds with Ba/F3 V617F tox. cells kept alive by added IL-3. inhibition, % at 5.6 µM. 31% of 580 active. AID 1520, 2009;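 active = cell growth inhibition above the hit limit set in the earlier mutant JAK2 cell screen, cut at about 27% in these data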;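 also: plate controls were DMSO-treated cells for no effect and JAK Inhibitor I control wells for full effect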
JAK2V617F conf – viability loss in Ba/F3 EpoR-JAK2V617F cells, confirmation, JAK2V617F inhibitor project, cell-based, luminescence, triplicate. shares compounds with Ba/F3 V617F tox. CellTiter-Glo luminescence. inhibition, % at 5.6 µM. 66% of 580 active;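 active = mean inhibition above the hit cutoff derived in the earlier primary screen, cut at about 25% in these data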;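 also: 0% = DMSO-treated cells and 100% = JAK inhibitor I control wells; higher means lower luminescence from reduced cell ATP and viability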
KLF5 confirm – KLF5 expression inhibitors, confirmation, DLD-1 cells, luminescence | inhibition, % at 4 µM | shares compounds with KLF5 inhibitor | AID 1834, 2009 | DLD-1 KLF5 promoter firefly luciferase reporter | 79% of 610 active;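 active = inhibition above a set limit taken from the earlier primary screen, cut at about 63% in these data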;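 also: 0% = DMSO wells and 100% = LY294002 at 200 µM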
IEC-6 tox-2 – cytotoxicity in rat IEC-6 cells, cytotoxicity control for KLF5 inhibitor project, cell-based, luminescence, triplicate; shares compounds with KLF5 inhibitor; IEC-6 rat intestinal cells, viability luminescence; inhibition, % at 4 µM; 56% of 610 active; AID 1905, 2009; in the data active = inhibition above about 23%;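 also: cells exposed to compounds for 48 hours before viability read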
IEC-6 tox confirm – cytotoxic compounds in IEC-6 epithelial cells, confirmation, cytotoxicity control, cell-based, luminescence | IEC-6 rat intestinal epithelial viability | inhibition, % at 5 µM | shares compounds with IEC-6 tox-1 | 63% of 1,900 active;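 also: 0% = vehicle and 100% = reference cytotoxic drug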
Active calls of the source: *. Rule as the data show it, unless noted: active = inhibition above about 22%; inactive = the rest.

Screening Cc1nn(Cc2ccccc2Cl)c(C)c1C(=O)OCC(=O)NC1CCS(=O)(=O)C1 (centres undefined) returned Ba/F3 V617F tox 0, KLF5 inhibitor -1, BaF3 parental 4, APP transl inh 7, IEC-6 tox-1 -1 and aSyn 5UTR inh 5.
`C[C@@H]1O[C@@H](O[C@H]2C[C@@H](O)[C@]3(CO)[C@H]4[C@H](O)C[C@]5(C)[C@@H](C6COC(=O)C6)CC[C@]5(O)[C@@H]4CC[C@]3(O)C2)[C@H](O)[C@H](O)[C@H]1O` (some centres undefined) gave Ba/F3 V617F tox 4, KLF5 inhibitor 64*, BaF3 parental 6, APP transl inh 93*, IEC-6 tox-1 2, aSyn 5UTR inh 115*, KLF5 confirm 71* and IEC-6 tox-2 3.
For COC/C=C1\CN2C3C[C@@H]1[C@H]1COC4=Nc5cc(OC)c(OC)c(OC)c5[C@@]43C[C@@H]12 the results were aSyn 5UTR inh 8.
Screening CCCCCCC[n+]1ccc(-c2cc[n+](CCCCCCC)cc2)cc1 returned Ba/F3 V617F tox 95*, KLF5 inhibitor 77*, BaF3 parental 93*, APP transl inh 16, IEC-6 tox-1 11, aSyn 5UTR inh 92*, KLF5 confirm 63* and IEC-6 tox-2 -7.
For CN/C=C(/Cl)P(=O)(OC(C)C)OC(C)C the results were aSyn 5UTR inh 1.
Screening CC(=O)O[C@@]12CO[C@@H]1C[C@H](O)[C@@]1(C)C(=O)[C@H](O)C3=C(C)[C@@H](O)C[C@@](O)([C@@H](OC(=O)c4ccccc4)C12)C3(C)C (some centres undefined) returned KLF5 inhibitor -9, IEC-6 tox-1 6 and aSyn 5UTR inh 30.
Screening CCn1nc(/C=C/c2ccccc2)nc2c(=O)n(C)c(=O)nc1-2 returned Ba/F3 V617F tox 44*, KLF5 inhibitor -49, BaF3 parental 24, APP transl inh -41, IEC-6 tox-1 102*, aSyn 5UTR inh 1, BaF3 parental 2 103*, JAK2V617F conf 99* and IEC-6 tox confirm 104*.
Screening COc1ccc(CC(C)NCCC(c2ccccc2)c2ccccc2)cc1 (centres undefined) returned KLF5 inhibitor -2, IEC-6 tox-1 4 and aSyn 5UTR inh -16.
For Cc1ccc(OCCOc2cccc(C=C3C(=O)NC(=O)NC3=O)c2)cc1 the results were KLF5 inhibitor -22, IEC-6 tox-1 2 and aSyn 5UTR inh 19.
For Cc1nn(Cc2ccccc2Cl)c(C)c1C(=O)OCC(=O)NC1CCCC(C)C1C (centres undefined) the results were Ba/F3 V617F tox 76*, KLF5 inhibitor -16, BaF3 parental 11, APP transl inh -9, IEC-6 tox-1 0, aSyn 5UTR inh 32, BaF3 parental 2 -3 and JAK2V617F conf 0.
CN(C)c1ccc(/C=C/c2cc[n+](C)c3ccccc23)cc1 was read as Ba/F3 V617F tox 101*, KLF5 inhibitor 32, BaF3 parental 82*, APP transl inh -5, IEC-6 tox-1 28* and IEC-6 tox confirm 21.
`CC[C@@]1(O)C(=O)OCc2c1cc1n(c2=O)Cc2cc3c(NC(=O)CN)cccc3nc2-1` gave Ba/F3 V617F tox 94*, KLF5 inhibitor 20, BaF3 parental 79*, IEC-6 tox-1 41*, aSyn 5UTR inh 71* and IEC-6 tox confirm 26*.
O=C(Nc1ccc2ccccc2c1)N1C[C@H]2C[C@@H](C1)c1cccc(=O)n1C2 was read as Ba/F3 V617F tox -2, KLF5 inhibitor -30, BaF3 parental 1, IEC-6 tox-1 6 and aSyn 5UTR inh -9.
C/C=C(\C)C(=O)N[C@@H](c1ccccc1)[C@@H](O)C(=O)O[C@H]1C[C@@]2(O)[C@@H](OC(=O)c3ccccc3)C3[C@](C)(C(=O)[C@H](OC(C)=O)C(=C1C)C2(C)C)[C@@H](O)C[C@H]1OC[C@@]31OC(C)=O (some centres undefined) was read as KLF5 inhibitor 64*, IEC-6 tox-1 88*, aSyn 5UTR inh 104*, KLF5 confirm 88*, IEC-6 tox-2 78* and IEC-6 tox confirm 72*.
`O=c1cccc2n1CC1CC2CN(S(=O)(=O)c2ccc(F)cc2)C1` (centres undefined) gave Ba/F3 V617F tox 1, KLF5 inhibitor 11, BaF3 parental 6, APP transl inh -13, IEC-6 tox-1 -2 and aSyn 5UTR inh 23.
Cc1cccc(-n2c(C)nc3ccc(Cl)cc3c2=O)c1 was read as KLF5 inhibitor -2, IEC-6 tox-1 -4 and aSyn 5UTR inh 17.
For O=C(c1ccccc1F)c1cn(CC(=O)N2CCCCC2)c2ccccc12 the results were Ba/F3 V617F tox 49*, KLF5 inhibitor 2, BaF3 parental 3, APP transl inh 6, IEC-6 tox-1 3, aSyn 5UTR inh 2, BaF3 parental 2 -5 and JAK2V617F conf -16.
`CC[n+]1c(/C=C/C=C/c2ccc(N(C)C)cc2)sc2ccccc21` gave Ba/F3 V617F tox 99*, KLF5 inhibitor 23, BaF3 parental 92*, IEC-6 tox-1 37*, aSyn 5UTR inh inconclusive and IEC-6 tox confirm 58*.

Screens: PubChem, several laboratories
